Eight compounds from PubChem BioAssay (NCI) can be followed below.

This is part of a sample that, as a whole, favours compounds with a hit. Of some 83,000 tested, about 20% had one in any assay.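 96-well plates, one dose, 48 hours. Percent growth reported; active if below 10.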 Values without a mark were called inactive. Calls of active or inactive are those of the source.

Test systems include HCT-15 colon; HT29 colon; SNB-75 CNS; SNB-19 CNS; U251 CNS; PC-3 prostate; SK-MEL-5 melanoma; UACC-62 melanoma; LOX IMVI melanoma; SK-MEL-28 melanoma; SK-MEL-2 melanoma; EKVX NSCLC; UO-31 renal; TK-10 renal; ACHN renal; CAKI-1 renal; A498 renal; CCRF-CEM leukemia; MOLT-4 leukemia; SN12C renal.
Assay in all cases: NCI-60 one-dose screen, 48 h (100 = growth as untreated, 0 = no growth, -100 = all killed)
What all share (details): 10 µM unless noted

With `CSc1ccc(N2C(=N)C(=S)N(c3ccc(C)cc3)C2=O)cc1`, the growth is 85.9% in the assay on HCT-15 colon; 107% with HT29 colon; 89.9% in the assay with SNB-75 CNS; 101% in the assay with SNB-19 CNS; 91% with U251 CNS; 74% in the assay with PC-3 prostate. In addition, the growth in the assay with SK-MEL-5 melanoma is 101%; in the assay with UACC-62 melanoma it was 92.8%; in the assay with LOX IMVI melanoma, 87.4%; in the assay on SK-MEL-28 melanoma it was 106%; in the assay with SK-MEL-2 melanoma, 118%; with EKVX NSCLC it was 93.9%. The growth in the assay on UO-31 renal is 75.5%; with TK-10 renal, 109%; in the assay with ACHN renal, 88.2%; in the assay with CAKI-1 renal, 82.7%; in the assay with A498 renal, 104%; in the assay with CCRF-CEM leukemia it was 80.6%. Further, the growth in the assay on MOLT-4 leukemia is 89.8%.

For `Brc1ccc(Nc2nc(Nc3cnc4ccccc4c3)c3[nH]cnc3n2)cc1`, the growth in the assay on HCT-15 colon is 83%; with HT29 colon, 70.7%; in the assay with SNB-75 CNS, 77.5%; with SNB-19 CNS it was 93.6%; in the assay on U251 CNS, 89.4%; with PC-3 prostate, 27.6%. Moreover, the growth in the assay on SK-MEL-5 melanoma is 72.6%; with UACC-62 melanoma it was 66.8%; in the assay on LOX IMVI melanoma, 63.7%; in the assay with SK-MEL-28 melanoma, 94.2%; in the assay on SK-MEL-2 melanoma, 78.2%; in the assay on EKVX NSCLC it was 40.3%. Also, the growth was 70.3% with UO-31 renal; 113% with TK-10 renal; 77.5% in the assay with ACHN renal; 82.9% in the assay on CAKI-1 renal; 79.6% in the assay on A498 renal; 60.6% with CCRF-CEM leukemia. Also, in the assay with MOLT-4 leukemia, the growth was 78.3%.

Regarding `CCOC(=O)C/C(=N\Nc1cc(=O)[nH]c2ccc(OC)cc12)C(=O)OCC`, the growth in the assay on HCT-15 colon was 99.7%; in the assay with HT29 colon it was 110%; with SNB-75 CNS, 94.6%; in the assay on SNB-19 CNS, 100%; in the assay on U251 CNS it was 106%; with PC-3 prostate it was 89%. Besides, the growth with SK-MEL-5 melanoma is 99.7%; in the assay with UACC-62 melanoma, 90.4%; with LOX IMVI melanoma it was 96.6%; in the assay on SK-MEL-28 melanoma, 99.6%; in the assay with SK-MEL-2 melanoma it was 117%; in the assay on EKVX NSCLC it was 100%. Besides, the growth with SN12C renal was 99.5%; with UO-31 renal, 78.1%; in the assay with ACHN renal, 98.8%; in the assay with CAKI-1 renal, 91.9%; in the assay with A498 renal it was 106%; in the assay on CCRF-CEM leukemia it was -47.5% (active). Further, in the assay with MOLT-4 leukemia, the growth was 26.1%.

As for `COc1ccc(C2[C@@H](Cl)C(=O)N2c2cc(OC)c(OC)c(OC)c2)cc1Cl` (stereo partly specified), the growth was 11% in the assay with HCT-15 colon; -3.88% (active) in the assay with HT29 colon; 75.7% with SNB-75 CNS; 32.1% in the assay with SNB-19 CNS; 5.8% (active) in the assay with U251 CNS; 25.1% in the assay on PC-3 prostate. Further, the growth is -23.8% (active) in the assay on SK-MEL-5 melanoma; 36.3% in the assay on UACC-62 melanoma; 20.9% in the assay on LOX IMVI melanoma; 69.6% in the assay with SK-MEL-28 melanoma; 15% in the assay on SK-MEL-2 melanoma; 35.4% with EKVX NSCLC. The growth with SN12C renal was 29.1%; in the assay on UO-31 renal, 45.3%; in the assay with ACHN renal, 33.6%; in the assay with CAKI-1 renal, 26.5%; in the assay on A498 renal, -6% (active); in the assay on MOLT-4 leukemia, 13.5%.

Regarding `NC(=O)c1ccccc1OCC(=O)Nc1ccc(Cl)c(Cl)c1`, the growth with HCT-15 colon was 102%; with HT29 colon it was 113%; with SNB-75 CNS it was 83.3%; with SNB-19 CNS it was 93.2%; in the assay on U251 CNS it was 97.3%; with PC-3 prostate, 106%. The growth is 99.9% in the assay on SK-MEL-5 melanoma; 83.3% in the assay on UACC-62 melanoma; 108% in the assay on LOX IMVI melanoma; 107% with SK-MEL-28 melanoma; 107% in the assay with SK-MEL-2 melanoma; 92.2% in the assay with EKVX NSCLC. The growth in the assay on UO-31 renal is 84.1%; with TK-10 renal, 143%; in the assay with ACHN renal, 89.3%; with CAKI-1 renal, 70.6%; in the assay on A498 renal, 93.7%; in the assay with CCRF-CEM leukemia, 92.3%. Moreover, in the assay with MOLT-4 leukemia, the growth was 89%.

For the compound `C(=C(\C1=NCCN1)n1ccc2ccccc21)/c1ccccc1`, the growth is 99.6% with HCT-15 colon; 103% in the assay with HT29 colon; 80.7% in the assay with SNB-75 CNS; 99.9% in the assay with SNB-19 CNS; 94.6% in the assay with U251 CNS; 95.5% with PC-3 prostate. The growth was 98.3% with SK-MEL-5 melanoma; 93.5% with UACC-62 melanoma; 93.3% with LOX IMVI melanoma; 106% in the assay on SK-MEL-28 melanoma; 106% with SK-MEL-2 melanoma; 92.8% in the assay with EKVX NSCLC. Moreover, the growth is 98.3% in the assay with SN12C renal; 62.4% with UO-31 renal; 95.9% in the assay with ACHN renal; 80.7% with CAKI-1 renal; 102% in the assay with A498 renal; 100% in the assay on CCRF-CEM leukemia. In addition, in the assay on MOLT-4 leukemia, the growth is 97.8%.

As for `CCOc1ncc([N+](=O)[O-])c(OCC)n1`, the growth in the assay with HCT-15 colon is 104%; in the assay on HT29 colon, 121%; with SNB-75 CNS, 97%; with SNB-19 CNS, 104%; in the assay with U251 CNS, 109%; in the assay with PC-3 prostate, 88.1%. Also, the growth was 99.9% in the assay with SK-MEL-5 melanoma; 95.9% with UACC-62 melanoma; 101% in the assay with LOX IMVI melanoma; 105% in the assay with SK-MEL-28 melanoma; 103% in the assay with SK-MEL-2 melanoma; 122% in the assay with EKVX NSCLC. For the same compound, the growth in the assay with SN12C renal was 91.8%; with UO-31 renal it was 106%; in the assay with ACHN renal, 106%; in the assay with CAKI-1 renal, 116%; in the assay on A498 renal, 111%; in the assay on CCRF-CEM leukemia, 101%. Moreover, the growth with MOLT-4 leukemia is 90.9%.

With `COC(=O)c1c2c(c[n+]([O-])c1C)C(=O)C=C(NCc1ccccc1)C2=O`, the growth in the assay on HCT-15 colon is -58.8% (active); with HT29 colon it was 0.45% (active); with SNB-75 CNS, -97.3% (active); with SNB-19 CNS, -99.4% (active); in the assay on U251 CNS, -93.1% (active); with PC-3 prostate, -10.8% (active). Moreover, the growth is -100% (active) with SK-MEL-5 melanoma; -81.3% (active) in the assay on UACC-62 melanoma; -74.6% (active) with LOX IMVI melanoma; -71.4% (active) with SK-MEL-28 melanoma; -70.8% (active) with SK-MEL-2 melanoma; -98.8% (active) with EKVX NSCLC. In addition, the growth with UO-31 renal is -100% (active); in the assay with TK-10 renal, -82.4% (active); with ACHN renal it was -89.7% (active); in the assay on CAKI-1 renal, -98.2% (active); with A498 renal, -99.3% (active); in the assay with CCRF-CEM leukemia, 0.673% (active). Besides, the growth with MOLT-4 leukemia was -44.3% (active).
